Bioassay records: PubChem, The Scripps Research Institute Molecular Screening Center
Hits are enriched below; roughly 2.9% of the tested compounds scored in any of these assays.
KLK7 zymogen act: proKLK7 zymogen activators, primary screen, biochemical, fluorescence intensity; Kallikrein-7 (Homo sapiens), P49862; purified proKLK7, EDANS-DABCYL substrate fluorescence; 100% is mature enzyme control, 0% vehicle; activation, % at 7 µM; 370,000 tested, 0.9% active;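 active = activation above the mean of all tested compounds plus 3 SD, computed per campaign excluding outliers beyond control limits, cut at about 13% in these data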
ADAM10 inh: human ADAM10 inhibitors, primary screen, biochemical, QFRET, HTS. Disintegrin and metalloproteinase domain-containing protein 10 (Homo sapiens), O14672. recombinant ADAM10, EDANS/DABCYL FRET peptide cleavage, 3 h. inhibition, % at 7 µM. 370,000 tested, 0.62% active. AID 720582, 2013;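 active = inhibition above a per-campaign cutoff equal to the mean of compounds falling between control-based bounds plus 3 SD, cut at about 20% in these data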
Target sequence (O14672 214-748 limits assumed): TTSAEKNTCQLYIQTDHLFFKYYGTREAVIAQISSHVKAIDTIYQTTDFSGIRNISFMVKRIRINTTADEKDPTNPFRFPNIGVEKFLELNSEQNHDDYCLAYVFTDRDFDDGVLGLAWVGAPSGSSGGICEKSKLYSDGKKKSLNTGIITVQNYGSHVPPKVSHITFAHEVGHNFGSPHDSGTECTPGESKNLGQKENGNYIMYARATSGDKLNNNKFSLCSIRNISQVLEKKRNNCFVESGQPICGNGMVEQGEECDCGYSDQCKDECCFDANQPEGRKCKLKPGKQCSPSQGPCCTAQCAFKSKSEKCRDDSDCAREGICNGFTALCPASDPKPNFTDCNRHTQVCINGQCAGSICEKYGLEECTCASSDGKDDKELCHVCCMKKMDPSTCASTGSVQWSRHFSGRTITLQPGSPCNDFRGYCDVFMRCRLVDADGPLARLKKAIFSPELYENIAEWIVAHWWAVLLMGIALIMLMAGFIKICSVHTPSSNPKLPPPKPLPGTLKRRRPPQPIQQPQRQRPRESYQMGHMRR
PLC-beta3 inh: human PLC-beta3 inhibitors, primary screen, biochemical, fluorescence | Purified PLC-beta3, fluorogenic substrate | inhibition, % at 12.2 µM | 370,000 tested, 0.18% active | AID 720704, 2013; in the data active = inhibition above about 11%
PLCg1 inh: PLC-gamma1 enzyme inhibitors, primary screen, biochemical, fluorescence, purified enzyme; AID 720700, 2013; fluorogenic substrate; 370,000 tested, 0.84% active; inhibition, % at 12.2 µM
ADAM17 inh: ADAM17 inhibitors, primary screen, biochemical, QFRET; Disintegrin and metalloproteinase domain-containing protein 17 (Homo sapiens), P78536; recombinant ADAM17, EDANS/DABCYL FRET peptide cleavage; inhibition, % at 6.95 µM; 370,000 tested, 0.83% active; AID 720648, 2013;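 active = inhibition above the mean of compounds lying between control limits plus 3 SD, set per campaign, cut at about 8.5% in these data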
PLCgamma1 ctr: PLC-gamma1 enzyme inhibitors, counter-screen for PLC-beta3 inhibitor project, biochemical, fluorescence; 3,300 tested, 3.1% active; shares compounds with PLCg1 inh; inhibition, % at 12.3 µM; purified PLC-gamma1, fluorogenic substrate
PLCbeta3 conf: PLC-beta3 inhibitor confirmation, biochemical, fluorescence, purified enzyme; shares compounds with PLCg1 inh; AID 743261, 2014; fluorogenic substrate fluorescence; 3,300 tested, 1% active; inhibition, % at 12.3 µM; in the data active = inhibition above about 11%
Hits are given with their value; - = inactive; . = no result shown. Cut-off read from the data, not from the text of the source, unless noted: active = inhibition above about 9.5%; inactive = the rest.

SMILES	KLK7 zymogen act	ADAM10 inh	PLC-beta3 inh	PLCg1 inh	ADAM17 inh	PLCgamma1 ctr	PLCbeta3 conf
COc1cc2c(cc1OC)CN(C(=O)CSc1ccc(F)cc1)CC2	-	-	-	-	-	.	.
Cc1cccc[n+]1CC(=O)Nc1ccc([N+](=O)[O-])cc1Cl	-	-	-	14	-	-	-
Cc1ccc(S(=O)(=O)N(C)c2c(C)ccc(S(=O)(=O)N3CCN(C)CC3)c2C)cc1	-	-	-	-	-	.	.
O=C1C=C(O)c2c(O)cc(O)c(O)c2C1=O	-	-	15	31	-	-	-
COc1ccc(OC)c(NC(=O)COC(=O)C2CCCCC2)c1	-	-	12.2	10.4	-	-	-
COc1cc(OC)cc(C(=O)NC2CCN(Cc3nnnn3Cc3cccs3)CC2)c1	-	-	-	11.5	-	-	-
COc1ccc(C)cc1NC(=O)C(C)N(c1ccc(C)cc1)S(C)(=O)=O (stereo not given)	-	-	-	-	-	.	.
COc1ccc(C(=O)Nc2ccc(S(=O)(=O)N3CCCC3)cc2)cc1	-	-	-	-	-	.	.
COc1ccc(NC(=O)C2(C)CCCN(C(C)C)C2)cc1F (stereo not given)	-	-	-	-	-	.	.
O=C1Nc2ccc(Br)cc2C1(O)c1ccc(F)cc1 (stereo not given)	-	-	-	-	-	.	.
COC(=O)CCCCCCCCCC[N+]1(C)CCCCC1	-	-	10.8	-	-	-	-
CCN(CC(=O)Nc1cccc(F)c1)CC(=O)Nc1ccccc1OC	-	-	-	9.8	-	-	-
CCOc1ccc(NC(=O)CC2CC(C)(C)OC2=O)cc1 (stereo not given)	-	-	-	-	-	.	.
COc1cc2c(cc1OC)CC(=O)N(C)CC2	-	-	-	-	-	.	.
COc1ccc(CNCCS(=O)(=O)NCc2ccc(OC)cc2)cc1	-	-	-	13.0	-	-	-
COC(=O)[C@H]1C[C@@]2(C)c3ccccc3N(S(=O)(=O)c3ccccc3)[C@H]2N1C(=O)CNC1CCCCC1	-	-	-	-	-	.	.
O=C(O)c1cccc(Nc2cc(Cl)c3nonc3c2[N+](=O)[O-])c1	-	-	-	13	-	-	-
CCOc1ncccc1C(=O)OCC(=O)c1c(N)n(C)c(=O)n(C)c1=O	-	-	10.6	-	-	-	-
Cc1ccccc1NC(=O)OC1CCC12CCCCC2 (stereo not given)	-	-	-	-	-	.	.
Fc1ccc(-[n+]2nc(Nc3ccccc3)sc2-c2c(Cl)cccc2Cl)cc1	-	-	15	11	-	-	-
CC(C)C[C@@H]1COc2cc(Br)ccc2S(=O)(=O)N1Cc1cn(Cc2ccccc2)nn1	-	-	-	-	-	.	.
CCCCNC(=O)C1CCCN1C(=O)Nc1cc(C)cc(C)c1 (stereo not given)	-	-	-	-	-	.	.
CCOC(=O)c1c(S(=O)(=O)N(C)C2CCCCC2)c(C)n(C)c1C	-	-	-	9.9	-	-	-
Cc1cccc(OCC(=O)OCC(=O)N(CC(C)C)c2c(N)n(Cc3ccccc3)c(=O)[nH]c2=O)c1C	-	-	-	14	-	-	-
CC1CCCCN1C(=O)c1ccccc1OC1CCN(S(C)(=O)=O)CC1 (stereo not given)	-	-	-	9.5	-	-	-
SMILES	KLK7 zymogen act	ADAM10 inh	PLC-beta3 inh	PLCg1 inh	ADAM17 inh	PLCgamma1 ctr	PLCbeta3 conf
O=C(N/N=C/c1cccnc1)c1cc(-c2ccc(Cl)cc2)nc2ccccc12	-	-	-	-	-	.	.
CCN(c1ccc(OC)cc1)S(=O)(=O)c1nnc(NC(=O)C(C)C)s1	-	-	-	-	-	.	.
O=C(O)CCNC(=O)c1ccc(Br)o1	-	-	-	12	-	-	-
CN1C(=O)c2cc(NC(=O)Nc3ccccc3)ccc2OC[C@H]2O[C@@H](CC(=O)NC3CCC3)CC[C@@H]21	-	-	-	-	-	.	.
COc1ccc(C2C(C(=O)Nc3ccc(Cl)c(Cl)c3)CCC(=O)N2c2ccc(OC)cc2)cc1 (stereo not given)	-	-	-	-	-	.	.
Cc1csc(=O)n1CCC(=O)O	-	-	-	-	-	.	.
Cc1cccc(OC(C)C(=O)N(Cc2cccs2)C2CCS(=O)(=O)C2)c1C (stereo not given)	-	-	-	12.9	-	-	-
COc1ccc(C(=O)OCCCN(C)C2CN(Cc3cn(Cc4ccccc4Cl)nn3)S(=O)(=O)C2)cc1OC (stereo not given)	-	-	-	-	-	.	.
CC(Nc1ccc(Br)cn1)c1cc(Cl)ccc1O (stereo not given)	-	-	-	9.7	-	-	-
CN(C)S(=O)(=O)n1cc(/C=C(\NC(=O)c2ccccc2Cl)C(=O)NCCCN2CCOCC2)c2ccccc21	-	-	-	-	-	.	.
COc1ccc(CN2CCN(C)CC2)cc1OCc1ccccc1	-	-	-	11.3	-	-	-
CC1CCCN(c2cccc3c2S(=O)(=O)N(Cc2cccc(F)c2)[C@@H](C)[C@H](c2ccccc2)O3)C1 (stereo not given in full)	-	-	-	-	-	.	.
NC(=O)NOCc1ccc(Cl)cc1Cl	-	-	-	12.9	-	-	-
O=C(CCCN1C(=O)c2ccccc2C1=O)Nc1nccs1	-	-	-	14	-	-	-
O=C(O)c1ccc2c(c1)C(=O)N([C@H](Cc1cccc3ccccc13)C(=O)O)C2=O	-	-	-	-	-	.	.
CN1C(=O)N(CC(=O)Nc2cccc(S(=O)(=O)N(C)c3ccccc3)c2)C(=O)C12CCCCC2	-	-	-	14	-	-	-
COc1ccc(NC(=O)CCC(=O)NCCO)cc1	-	-	-	-	-	.	.
O=C(Cc1ccc(-n2cccc2)cc1)N1CCc2ccccc21	-	-	-	9.9	-	-	-
O=C(OCC#CCSc1nnc(-c2cccc3ccccc23)o1)c1csc2ccccc12	.	-	-	-	-	.	.
O=C1N=C2SCCN2/C1=C\c1ccccc1Cl	-	-	-	11	-	-	-
N#Cc1ccc(C(C(=O)NC2CCCCC2)n2c(=O)c(-c3cc4ccccc4[nH]3)nc3ccccc32)cc1 (stereo not given)	-	-	-	-	-	.	.
Cc1ccc(S(=O)(=O)CCc2nnc(NC(=O)C3CCCO3)s2)cc1 (stereo not given)	-	-	-	9.6	-	-	-
O=C(Nc1ccc(S(=O)(=O)N2CCOCC2)cc1)c1ccc(S(=O)(=O)N2CCOCC2)cc1	-	-	-	-	-	.	.
COC(=O)[C@H](CC(C)C)N1Cc2nnn(Cc3ccccc3)c2-c2ccccc2S1(=O)=O	-	-	-	-	-	.	.
